Consider 40 compounds from PubChem BioAssay (Tox21).

Results filed as inconclusive are left out. A number with no mark means an inactive call. Active and inactive are the calls of the source. Calls come from the whole dose curve; as a rule, active = well fitted activation curve with a large enough effect in the repeat runs; inconclusive = weak or mixed curves, or effect the other way; inactive = no such curve, though single readings can be large or run the other way.
% is set by controls: 0 for no effect and ±100 for the full control effect; potency is the fitted concentration of half-maximal effect.

This assay can be described thus: qHTS assay to identify small molecule agonists of the retinoic acid receptor (RAR) signaling pathway (AID 1159553). As to conditions: C3RL4 RARE luciferase reporter, agonist, 6 h; activation: at 73.3 µM (top of the series). An excerpt:
National Center for Advancing Translational Sciences [NCATS] NIH Chemical Genomics Center [NCGC] U.S. Environmental Protection Agency [EPA] National Institutes of Environmental Health Sciences [NIEHS] National Toxicology Program [NTP] Assay overview: All-trans Retinoic acid (atRA) is the potent natural metabolite of retinol and plays an important role in normal embryonic development and maintenance of cellular phenotype in adult animals. atRA is the activating ligand for the retinoic acid receptors (RARs) which form heterodimers with retinoid X receptors (RXRs) on the retinoic acid response element (RARE). Through activation of the RAR/RXRs nuclear receptors, atRA regulates the transcription of a large number of protein-coding genes and regulatory RNAs. Intracellular levels of atRA are controlled by the retinol signaling pathway (RSP) that regulates the biosynthesis and catabolism of atRA to maintain physiological levels. Chemicals that interfere with the RSP can cause abnormal intracellular levels of atRA and therefore are potential developmental toxicants. To assess compounds for the potential adverse effect on embryonic development through interfering with retinol signaling, a cell-based RARE luciferase reporter gene assay was used. C3RL4 cell line (OARSA/CFSAN/FDA, Laurel, MD) was used to screen Tox21 10K compound library for identifying activators of the RSP.
Assay Protocol Summary: C3RL4 cells were seeded at 1,000/well in 5 uL of assay medium into white solid 1,536-well tissue culture plates (Greiner Bio-One North America Inc. Monroe, NC) using a Multidrop Combi (Thermo Scientific, Waltham, MA) dispenser. After incubation at 37 C and 5% CO2 for an overnight, 23 nL of compounds dissolved in DMSO, positive control or DMSO only were transferred by a Pintool station (Kalypsys, San Diego, CA). After 6 hr incubation at 37 C and 5% CO2, 5 uL of Amplite Luciferase reagent (AAT Bioquest Inc. Sunnyvale, CA) was added to each assay plate using a Flying Reagent Dispenser (FRD) (Aurora Discovery, San Diego, CA). Luminescence was quantified on a ViewLux plate reader (PerkinElmer, Waltham, MA) after 30 min incubation at room temperature.
Background: Quantitative high-throughput screening tests each substance at several concentrations.
As to `CC1=NN(c2ccc(S(=O)(=O)O)cc2)C(=O)C1N=Nc1ccccc1` (stereo not given), the “activation” value was 3.45%.
`CN[C@@H]1[C@@H](O)[C@@H](O[C@@H]2[C@H](O)[C@H](O[C@H]3OC(CN)=CC[C@H]3N)[C@@H](N)C[C@H]2N)OCC1(C)O` (stereo not given in full): the “activation” value was 1.75%.
On the same count and under the same terms, the figure for `CCS(=O)(=O)CCn1c([N+](=O)[O-])cnc1C` is 0.295%; for `CCCCC(CC)COC(=O)c1ccccc1` (stereo not given) it is 0.3%.
On the same count and under the same terms, the figure for `CC(Cl)COP(=O)(OCC(C)Cl)OCC(C)Cl` (stereo not given) is -2.18%; for `CCCCC(=O)N(C)C` it is 0.0028%.
Still for that read-out and setting: the figure for `C=C(C)C(=O)OCCCCCCOC(=O)C(=C)C` is 1.9%; for `Nc1cc(Cl)cc(S(=O)(=O)O)c1O` it is -1.72% [at 94.8 µM].
On to `CC(=O)OCCCc1ccccc1`, for which the “activation” value was 2.1%.
`CO[Si](CCCS)(OC)OC`: the “activation” value is -0.41%.
`C=CCOc1cc(Cl)ccc1C(=O)NCCN(CC)CC`: the “activation” value was 0.213%.
Consider `CC(C)SCc1ccco1`, for which the “activation” value was 1.12% [at 34.3 µM].
For the compound `CC(C)COC(=O)COc1ccc(Cl)cc1Cl`, the “activation” value is 1.33%.
As to `CCOC(=O)C(=O)c1csc(NC=O)n1`, the “activation” value is 0.092%.
With `COc1ccc(N=Nc2cc(C)c(N=Nc3ccc(S(=O)(=O)O)cc3)cc2OC)cc1`, the “activation” value is 1.6%.
Take `Cc1ccccc1N1CCN(CCc2nnc3n2CCCC3)CC1`: the “activation” value is 1.87%.
As to `COc1cc2c(Nc3ccc(Br)cc3F)ncnc2cc1OCC1CCN(C)CC1`, the “activation” value is 1.42%.
`Cc1oc(=O)oc1CN1CCN(c2cc3c(cc2F)c(=O)c(C(=O)O)c2n3C(C)S2)CC1` (stereo not given): the “activation” value is -5.31%.
For the compound `Nc1ccnc(=O)[nH]1`, the “activation” value is -0.52%.
With `NS(=O)(=O)c1cc2c(cc1Cl)NC(CC1CCCC1)NS2(=O)=O` (stereo not given), the “activation” value is 1.65%.
Take `C=CCOCC(O)CCl` (stereo not given): the “activation” value is -0.457%.
For the compound `CC(C)(C)NCCO`, the “activation” value is 0.178%.
On to `CCCCCCCCCCCCOC(C)=O`, for which the “activation” value was -2.54%.
In the case of `COC(=O)CCC(=O)O`, the “activation” value was -0.639%.
On to `CCCCCCCCOC(C)=O`, for which the “activation” value was 0.317%.
For the compound `CCCCCC(=O)OCC`, the “activation” value is -0.003%.
For `COc1cc(C=O)ccc1OC(=O)C(C)C`, the “activation” value was 0.153%.
`CCCOC(=O)CCCCC(=O)OCCC`: the “activation” value is -3.23%.
As for `COc1cc2c3cc1Oc1cc(ccc1O)C[C@@H]1c4c(cc(OC)c(O)c4Oc4ccc(cc4)C[C@@H]3N(C)CC2)CC[N+]1(C)C`, the “activation” value was 2.44%.
Turning to `CN=C(NC#N)NCCSCc1csc(N=C(N)N)n1`, the “activation” value was 2.38%.
Still for that read-out and setting: the figure for `Cc1ccccc1C(=O)N1CC/C(=N\OS(=O)(=O)O)c2ccc(Cl)cc21` is 1.49%.
Regarding `CC(C)COC(=O)CCCCC(=O)OCC(C)C`, the “activation” value was 0.0402%.
Consider `C=CCOc1c(Br)cc(C(C)(C)c2cc(Br)c(OCC=C)c(Br)c2)cc1Br`, for which the “activation” value was -0.867%.
Turning to `CC(=O)OCC(=O)[C@@]1(O)[C@H](OC(C)=O)C[C@H]2[C@@H]3CCC4=CC(=O)C=C[C@]4(C)[C@@]3(F)[C@@H](O)C[C@@]21C`, the “activation” value was -6.49%.
As to `CCN(CCC#N)c1ccccc1`, the “activation” value was 0.203%.
On to `SCCSCCS`, for which the “activation” value was 8.76%.
Turning to `O=c1[nH]c(=O)c2[nH]c(=O)[nH]c2[nH]1`, the activation is 0.0515% [at 8.36 µM].
Consider `CCCCCCCCCCC`, for which the “activation” value is -0.0526%.
Take `O=C(O)c1ccccc1C(=O)OCc1ccccc1`: the Potency is 48.6 µM (active).
Turning to `Cc1ccc(S(=O)(=O)NC(=O)NC2CCCCCCC2)cc1`, the “activation” value was 1.8%.
